Laboratory results as given in PubChem BioAssay AID1159580 (chemical genetic matrix, 2015).
Hit rate of the full screen: of about 5,500 compounds, about 2,000 (36%) were called active. Roughly 18% stayed inconclusive and do not appear here. Cut-off read from the data, not from the text of the source: active = normalized growth mostly below about 0.91 (no sharp cut-off); inconclusive = no clear call, values can overlap the other calls; inactive = mostly above about 0.92. The list shows a part of the results.

Assay: chemical genetic growth profiling, strain panel (AID 1159580);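 note: tested at 20 µM; growth read once vehicle control cultures reached saturation at 30 °C; 1 = growth at the plate median or of vehicle wells; lower values mean less growth of the strain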
Conditions: growth OD

Measured: normalized growth

CC(=O)OC1CCC2(C)C(CC(OC(C)=O)C3(C)C4=CC(=O)OC(c5ccoc5)C4(C)CCC23)C1(C)C (stereo unspecified)
inactive: S. cerevisiae deletion strains, locus YAL013W, strain DEP1, stronger effect = lower value 0.989 | S. cerevisiae deletion strains, locus YBR021W, strain FUR4, stronger effect = lower value 1.02 | S. cerevisiae deletion strains, locus YBR229C, strain ROT2, stronger effect = lower value 1 | S. cerevisiae deletion strains, locus YCL029C, strain bik1, stronger effect = lower value 0.995 | S. cerevisiae deletion strains, locus YDL035C, strain GPR1, stronger effect = lower value 0.972 | S. cerevisiae deletion strains, locus YDL074C, strain BRE1, stronger effect = lower value 0.791 | S. cerevisiae deletion strains, locus YDL101C, strain DUN1, stronger effect = lower value 0.995 | S. cerevisiae deletion strains, locus YDL134C, strain PPH21, stronger effect = lower value 0.989 | S. cerevisiae deletion strains, locus YDL185W, strain tfp1, stronger effect = lower value 0.963 | S. cerevisiae deletion strains, locus YDL192W, strain arf1, stronger effect = lower value 0.998 | S. cerevisiae deletion strains, locus YDR101C, strain arx1, stronger effect = lower value 1.01 | S. cerevisiae deletion strains, locus YDR150W, strain NUM1, stronger effect = lower value 0.98 | S. cerevisiae deletion strains, locus YDR162C, strain NBP2, stronger effect = lower value 1.01 | S. cerevisiae deletion strains, locus YDR318W, strain mcm21, stronger effect = lower value 0.992 | S. cerevisiae deletion strains, locus YDR388W, stronger effect = lower value 1 | S. cerevisiae deletion strains, locus YDR502C, strain sam2, stronger effect = lower value 1.01 | S. cerevisiae deletion strains, locus YEL061C, strain CIN8, stronger effect = lower value 1.01 | S. cerevisiae deletion strains, locus YER110C, stronger effect = lower value 1 | S. cerevisiae deletion strains, locus YER155C, strain BEM2, stronger effect = lower value 0.997 | S. cerevisiae deletion strains, locus YER167W, strain BCK2, stronger effect = lower value 0.994 | S. cerevisiae deletion strains, locus YGL078C, strain dbp3, stronger effect = lower value 0.993 | S. cerevisiae deletion strains, locus YGL086W, strain mad1, stronger effect = lower value 0.969 | S. cerevisiae deletion strains, locus YGL248W, strain PDE1, stronger effect = lower value 1.01 | S. cerevisiae deletion strains, locus YGR078C, strain PAC10, stronger effect = lower value 0.948 | S. cerevisiae deletion strains, locus YGR135W, strain pre9, stronger effect = lower value 1.04 | S. cerevisiae deletion strains, locus YGR229C, strain SMI1, stronger effect = lower value 0.986 | S. cerevisiae deletion strains, locus YGR252W, strain gcn5, stronger effect = lower value 0.961 | S. cerevisiae deletion strains, locus YHR030C, strain SLT2, stronger effect = lower value 0.998 | S. cerevisiae deletion strains, locus YHR079C, strain IRE1 (second series), stronger effect = lower value 0.972 | S. cerevisiae deletion strains, locus YHR094C, strain hxt1, stronger effect = lower value 0.989 | S. cerevisiae deletion strains, locus YHR129C, strain ARP1, stronger effect = lower value 1 | S. cerevisiae deletion strains, locus YHR200W, strain rpn10, stronger effect = lower value 1 | S. cerevisiae deletion strains, locus YIL066C, strain RNR3, stronger effect = lower value 0.973 | S. cerevisiae deletion strains, locus YIL073C, strain SPO22, stronger effect = lower value 0.882 | S. cerevisiae deletion strains, locus YIL125W, strain kgd1, stronger effect = lower value 1 | S. cerevisiae deletion strains, locus YIR030C, strain dcg1, stronger effect = lower value 1 | S. cerevisiae deletion strains, locus YJL095W, strain BCK1, stronger effect = lower value 1.01 | S. cerevisiae deletion strains, locus YJL134W, strain LCB3, stronger effect = lower value 1 | S. cerevisiae deletion strains, locus YJL168C, strain set2, stronger effect = lower value 1 | S. cerevisiae deletion strains, locus YJL187C, strain SWE1 (second series), stronger effect = lower value 0.994 | S. cerevisiae deletion strains, locus YJR043C, strain POL32, stronger effect = lower value 0.997 | S. cerevisiae deletion strains, locus YJR075W, strain HOC1, stronger effect = lower value 1.01 | S. cerevisiae deletion strains, locus YKL009W, strain mrt4, stronger effect = lower value 0.988 | S. cerevisiae deletion strains, locus YKL068W, stronger effect = lower value 0.982 | S. cerevisiae deletion strains, locus YKL085W, strain MDH1 (second series), stronger effect = lower value 0.994 | S. cerevisiae deletion strains, locus YKL085W, strain MDH1, stronger effect = lower value 0.994 | S. cerevisiae deletion strains, locus YKL190W, strain CNB1, stronger effect = lower value 0.977 | S. cerevisiae deletion strains, locus YKR001C, strain vps1, stronger effect = lower value 0.974 | S. cerevisiae deletion strains, locus YLR039C, strain RIC1, stronger effect = lower value 0.986 | S. cerevisiae deletion strains, locus YLR058C, strain SHM2, stronger effect = lower value 0.989 | S. cerevisiae deletion strains, locus YLR102C, strain apc9, stronger effect = lower value 0.995 | S. cerevisiae deletion strains, locus YLR262C, strain YPT6, stronger effect = lower value 0.954 | S. cerevisiae deletion strains, locus YLR268W, strain sec22, stronger effect = lower value 1.03 | S. cerevisiae deletion strains, locus YLR330W, strain CHS5, stronger effect = lower value 0.995 | S. cerevisiae deletion strains, locus YLR342W, strain FKS1 (second series), stronger effect = lower value 0.996 | S. cerevisiae deletion strains, locus YLR371W, strain rom2, stronger effect = lower value 0.983 | S. cerevisiae deletion strains, locus YLR418C, strain cdc73, stronger effect = lower value 1.01 | S. cerevisiae deletion strains, locus YML016C, strain PPZ1, stronger effect = lower value 1 | S. cerevisiae deletion strains, locus YML032C, strain rad52, stronger effect = lower value 0.986 | S. cerevisiae deletion strains, locus YML124C, strain tub3, stronger effect = lower value 1 | S. cerevisiae deletion strains, locus YMR078C, strain ctf18, stronger effect = lower value 1 | S. cerevisiae deletion strains, locus YMR223W, strain ubp8, stronger effect = lower value 0.99 | S. cerevisiae deletion strains, locus YMR263W, strain SAP30, stronger effect = lower value 0.982 | S. cerevisiae deletion strains, locus YMR307W, strain GAS1, stronger effect = lower value 0.924 | S. cerevisiae deletion strains, locus YNL067W, strain RPL9B, stronger effect = lower value 0.99 | S. cerevisiae deletion strains, locus YNL128W, strain TEP1, stronger effect = lower value 1 | S. cerevisiae deletion strains, locus YNL153C, strain GIM3, stronger effect = lower value 0.989 | S. cerevisiae deletion strains, locus YNL233W, strain BNI4, stronger effect = lower value 1 | S. cerevisiae deletion strains, locus YNL250W, strain rad50, stronger effect = lower value 0.985 | S. cerevisiae deletion strains, locus YNL271C, strain bni1, stronger effect = lower value 1 | S. cerevisiae deletion strains, locus YNL298W, strain CLA4, stronger effect = lower value 1.01 | S. cerevisiae deletion strains, locus YNL307C, strain MCK1, stronger effect = lower value 0.995 | S. cerevisiae deletion strains, locus YNL322C, strain KRE1, stronger effect = lower value 0.992 | S. cerevisiae deletion strains, locus YNR052C, strain pop2, stronger effect = lower value 0.999 | S. cerevisiae deletion strains, locus YOL006C, strain TOP1, stronger effect = lower value 0.937 | S. cerevisiae deletion strains, locus YOL012C, strain htz1 1.25 | S. cerevisiae deletion strains, locus YOL147C, strain pex11, stronger effect = lower value 0.995 | S. cerevisiae deletion strains, locus YOR061W, strain CKA2, stronger effect = lower value 0.996 | S. cerevisiae deletion strains, locus YOR069W, strain VPS5, stronger effect = lower value 0.998 | S. cerevisiae deletion strains, locus YOR136W, strain idh2, stronger effect = lower value 1 | S. cerevisiae deletion strains, locus YOR144C, strain elg1, stronger effect = lower value 0.994 | S. cerevisiae deletion strains, locus YOR184W, strain ser1, stronger effect = lower value 0.976 | S. cerevisiae deletion strains, locus YOR316C, strain cot1, stronger effect = lower value 1 | S. cerevisiae deletion strains, locus YPL055C, strain LGE1, stronger effect = lower value 0.908 | S. cerevisiae deletion strains, locus YPL241C, strain CIN2, stronger effect = lower value 0.987 | S. cerevisiae deletion strains, locus YPR119W, strain clb2, stronger effect = lower value 1 | S. cerevisiae deletion strains, locus YPR141C, strain kar3, stronger effect = lower value 0.998 | S. cerevisiae deletion strains, locus YPR163C, strain tif3, stronger effect = lower value 0.999 | S. cerevisiae deletion strains, locus YPR167C, strain met16, stronger effect = lower value 1 | S. cerevisiae deletion strains, strain wtn01, stronger effect = lower value 0.999 | S. cerevisiae strains, strain wild type, stronger effect = lower value 0.996
